The source of these data is PubChem BioAssay (NCI).

The test in a line: NCI Yeast Anticancer Drug Screen. Data for the sgs1 mgt1 strain (AID 161).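 Note: 0% = growth of cultures given vehicle only.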 Particulars: S. cerevisiae sgs1 mgt1 strain, active compounds read high. Here is the method: Growth inhibition of yeast strains with defined genetic alterations is measured as a screen for potential anti-cancer activity. Selected strains with alterations in DNA damage repair or cell cycle control were exposed to compounds and growth inhibition was measured relative to vehicle treated controls. The strain used in this assay is sgs1 mgt1

The mark [1] stands for this setting: at 5.0 µM (retest, dose inferred, filed as 0.5).
Setting [2] is: at 50.0 µM (retest, dose inferred, filed as 5.0).

Molecules are shown by their SMILES. About 79,000 compounds went through this panel and 15% of them were active in at least one assay; those are over-represented in the sample as a whole. A number with no mark means an inactive call. Calls of active or inactive are those of the source. Cut-off read from the data, not from the text of the source: active = growth inhibition above about 70%; inactive = the rest.

As to `CC(=O)C(CN(C)Cc1ccccc1)C(c1ccccc1)c1c(O)c2ccccc2oc1=O` (configuration not stated), the growth inhibition is 24% under setting [1], 24% under setting [2] and 71.7% (active) (at 50.0 µM).
Turning to `COc1ccc(CN2CCCN(Cc3ccc(OC)cc3OC)C2c2ccc(N(CCCl)CCCl)cc2)c(OC)c1`, the growth inhibition reads like this: under setting [1], -5%; under setting [2], 42%; (at 50.0 µM) 60.8%.
As to `Clc1ccc2c(c1)C(c1ccccc1Cl)=NCC(SCCN1CCOCC1)=N2`, the growth inhibition is, setting by setting: under setting [1], 63%; under setting [2], 98% (active); (at 50.0 µM) 89.7% (active).
The matching figures for `O=C(OCCl)c1ccccc1`: -4%, 1% and 13.5%.
With `Clc1ccc(Cl)c(Cl)c1`, the growth inhibition was -6% under setting [1], 98% (active) under setting [2] and 98.8% (active) (at 50.0 µM).
On to `CC1=C(CC/C(C)=C/CCC2(C)CCC([C@H](C)C(=O)O)OO2)C(C)(C)CCC1` (some centres not stated) (tested in a mixture with another compound), for which the growth inhibition is 52% under setting [1], 96% (active) under setting [2] and 93% (active) (at 50.0 µM).
The like results for `O=[N+]([O-])c1cc(Cl)ccc1S(=O)(=O)F` were, in that order, 99% (active), 99% (active) and 99.5% (active).
In the case of `C[C@]12CC[C@H](OC3OC(CO)C(O)C(O)C3O)C[C@H]1CC[C@@H]1[C@@H]2CC[C@]2(C)[C@@H](C3=CCOC3=O)CC[C@]12O` (some centres not stated), the growth inhibition is, setting by setting: under setting [1], -17%; under setting [2], -2%; (at 50.0 µM) 6.4%.
For `CC(=O)[O][Pb]([O]C(C)=O)([O]C(C)=O)[c]1ccccc1`, the growth inhibition under setting [1] is 86% (active), the growth inhibition under setting [2] is 99% (active) and the growth inhibition (at 50.0 µM) is 93.6% (active).
For the molecule `NC(=O)/C=C/c1ccc([As]=O)cc1` (configuration not stated), the growth inhibition by setting is: under setting [1], 0%; under setting [2], 34%; (at 50.0 µM) 99.3% (active).
The like results for `[Cl][Pt+2][Cl].[NH-]c1ccc([N+](=O)[O-])cc1[NH-]` were, in that order, 100% (active), 94% (active) and 75.5% (active).
Consider `O=[N+]([O-])c1ccc(CCl)cc1`, for which the growth inhibition (at 50.0 µM) was 10.7%.
Same read-out and setting: the value for `C(=Nc1ccccc1)C1CCCC[N-]1.C(=Nc1ccccc1)C1CCCC[N-]1.[Cu+2].[O-][Cl+3]([O-])([O-])O` (configuration not stated) was 65%; that for `OC1(CN2CCCCC2)N=C(c2ccccc2)c2ccsc2-n2cccc21` (configuration not stated) was -25.2%; that for `CSc1sc2ccccc2[s+]1` was -0.35%.
`c1ccc(C2(N3CCC4(CC3)OCCO4)CCCCC2)cc1`: the growth inhibition (at 50.0 µM) was 9.2%.
On the same count and under the same terms, the value for `S=c1[nH]c2ccccc2[nH]1.[Zn+2]` was 18.2%.
For the molecule `OCC12COCN1COC2`, where the note is “at 50.0 µM”, the growth inhibition was -23.6%.
Turning to `O=P(Oc1ccccc1)(Oc1ccccc1)N(CCCl)CCCl`, the growth inhibition (at 50.0 µM) was -8.35%.
In the case of `CCOC(=O)C1(O)N=C(c2ccccc2)c2ccccc2-n2cccc21` (configuration not stated), the growth inhibition (at 50.0 µM) was -2.6%.
